Results published in publication PMC7862700, “An all-to-all approach to the identification of sequence-specific readers for epigenetic DNA modifications on cytosine”.

Legend:
Assay in all cases: DAPPL (digital affinity profiling via proximity ligation, sequencing); 10 mM Tris-HCl pH 7.5, 50 mM NaCl, 1 mM DTT, 4% glycerol, room temperature, 30 min; GST-TFs on glutathione beads, 16-mer random dsDNA library, 0.1% formaldehyde crosslink after washing; high values mean tight binding
FLI1 = target: T1, FLI1 (Homo sapiens, UniProt Q01543 1-452); settings: protein: recombinant; tags: N-terminal GST; dsDNA, one strand shown
T1 sequence: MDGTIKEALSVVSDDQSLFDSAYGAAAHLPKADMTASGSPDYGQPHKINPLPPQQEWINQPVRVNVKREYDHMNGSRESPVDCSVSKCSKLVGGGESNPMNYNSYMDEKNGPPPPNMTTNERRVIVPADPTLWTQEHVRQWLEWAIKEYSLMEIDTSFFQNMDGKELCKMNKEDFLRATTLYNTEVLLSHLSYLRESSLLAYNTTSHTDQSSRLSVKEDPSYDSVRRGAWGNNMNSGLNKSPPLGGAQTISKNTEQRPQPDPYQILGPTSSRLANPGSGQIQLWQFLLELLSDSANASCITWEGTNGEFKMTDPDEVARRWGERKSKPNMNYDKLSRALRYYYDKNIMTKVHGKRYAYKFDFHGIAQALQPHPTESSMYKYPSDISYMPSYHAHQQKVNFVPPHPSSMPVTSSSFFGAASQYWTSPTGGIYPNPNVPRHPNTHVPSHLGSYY
In short: (§1)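 GST fusions of human transcription factors were expressed in yeast and captured with glutathione beads. Once given DNA barcodes and pooled alongside a tag-only sample, they were incubated for 30 min at room temperature with 200 nmole of a random double-stranded 16-mer DNA library in Tris/NaCl/DTT/glycerol buffer, then washed, crosslinked (0.1% formaldehyde), proximity-ligated, PCR-amplified and sequenced on an Illumina NextSeq500. The binding signal of each hexamer is its read frequency for a factor divided by its frequency for the tag-only sample.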

ELK1 = target: T2, ELK1 (Homo sapiens, UniProt P19419 1-428); settings: protein: recombinant; tags: N-terminal GST; dsDNA, one strand shown
T2 sequence: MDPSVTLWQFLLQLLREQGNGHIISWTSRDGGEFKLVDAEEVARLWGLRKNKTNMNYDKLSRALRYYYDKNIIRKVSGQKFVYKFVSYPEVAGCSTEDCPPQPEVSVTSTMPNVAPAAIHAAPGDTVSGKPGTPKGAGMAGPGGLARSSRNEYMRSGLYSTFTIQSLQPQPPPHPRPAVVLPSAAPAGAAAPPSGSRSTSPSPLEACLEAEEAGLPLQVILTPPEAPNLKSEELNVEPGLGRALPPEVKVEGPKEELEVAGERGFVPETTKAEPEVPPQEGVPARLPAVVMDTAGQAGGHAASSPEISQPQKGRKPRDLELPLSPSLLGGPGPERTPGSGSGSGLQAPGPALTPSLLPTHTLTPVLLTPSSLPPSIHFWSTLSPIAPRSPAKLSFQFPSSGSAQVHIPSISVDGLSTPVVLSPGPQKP
In short: as §1

GABPA = target: T3, GABPA (Homo sapiens, UniProt Q06546 1-454); settings: protein: recombinant; tags: N-terminal GST; dsDNA, one strand shown
T3 sequence: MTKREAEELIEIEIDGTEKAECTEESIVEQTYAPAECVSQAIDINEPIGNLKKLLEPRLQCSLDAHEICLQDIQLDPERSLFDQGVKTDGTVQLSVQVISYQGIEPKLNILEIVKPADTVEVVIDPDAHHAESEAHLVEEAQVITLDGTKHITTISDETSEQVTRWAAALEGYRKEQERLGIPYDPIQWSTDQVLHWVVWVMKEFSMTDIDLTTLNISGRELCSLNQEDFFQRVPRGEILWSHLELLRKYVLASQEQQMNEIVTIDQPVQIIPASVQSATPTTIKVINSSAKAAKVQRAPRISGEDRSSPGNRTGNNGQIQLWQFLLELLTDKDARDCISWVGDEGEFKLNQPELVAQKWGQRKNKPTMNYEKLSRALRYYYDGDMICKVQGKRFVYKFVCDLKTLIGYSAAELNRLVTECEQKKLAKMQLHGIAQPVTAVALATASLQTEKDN
In short: as §1

ERG = target: T4, ERG (Homo sapiens, UniProt P11308 1-479); settings: protein: recombinant; tags: N-terminal GST; dsDNA, one strand shown
T4 sequence: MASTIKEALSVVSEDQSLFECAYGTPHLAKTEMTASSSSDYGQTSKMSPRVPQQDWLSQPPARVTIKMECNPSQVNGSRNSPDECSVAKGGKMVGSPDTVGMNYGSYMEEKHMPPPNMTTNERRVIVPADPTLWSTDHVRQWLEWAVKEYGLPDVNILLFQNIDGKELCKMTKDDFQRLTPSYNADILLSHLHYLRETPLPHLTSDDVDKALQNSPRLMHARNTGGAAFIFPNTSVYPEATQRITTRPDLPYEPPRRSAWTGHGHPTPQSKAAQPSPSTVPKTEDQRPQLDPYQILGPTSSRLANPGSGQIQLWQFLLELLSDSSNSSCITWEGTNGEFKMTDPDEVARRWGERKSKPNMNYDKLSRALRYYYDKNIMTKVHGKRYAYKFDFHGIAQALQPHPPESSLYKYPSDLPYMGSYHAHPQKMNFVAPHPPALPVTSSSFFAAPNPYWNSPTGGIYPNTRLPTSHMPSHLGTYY
In short: as §1

ELF1 = ELF1 (Homo sapiens, UniProt P32519 1-619); settings: protein: recombinant; tags: N-terminal GST; dsDNA, one strand shown
In short: as §1

EHF = target: T5, EHF (Homo sapiens, UniProt Q9NZC4 1-300); settings: protein: recombinant; tags: N-terminal GST; dsDNA, one strand shown
T5 sequence: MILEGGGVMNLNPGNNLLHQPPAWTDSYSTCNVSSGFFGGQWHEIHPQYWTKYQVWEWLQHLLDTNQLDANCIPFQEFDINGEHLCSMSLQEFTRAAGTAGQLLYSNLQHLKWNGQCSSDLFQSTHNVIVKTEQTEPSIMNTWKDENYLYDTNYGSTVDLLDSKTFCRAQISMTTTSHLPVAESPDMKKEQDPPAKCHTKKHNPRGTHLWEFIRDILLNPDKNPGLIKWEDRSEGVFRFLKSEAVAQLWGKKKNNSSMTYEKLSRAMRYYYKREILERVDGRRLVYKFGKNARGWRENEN
In short: as §1

SPI1 = SPI1 (Homo sapiens, UniProt P17947 1-270); settings: protein: recombinant; tags: N-terminal GST; dsDNA, one strand shown
In short: as §1

SPIB = SPIB (Homo sapiens, UniProt Q01892 1-262); settings: protein: recombinant; tags: N-terminal GST; dsDNA, one strand shown
In short: as §1

ELK3 = target: T6, ELK3 (Homo sapiens, UniProt P41970 1-407); settings: protein: recombinant; tags: N-terminal GST; dsDNA, one strand shown
T6 sequence: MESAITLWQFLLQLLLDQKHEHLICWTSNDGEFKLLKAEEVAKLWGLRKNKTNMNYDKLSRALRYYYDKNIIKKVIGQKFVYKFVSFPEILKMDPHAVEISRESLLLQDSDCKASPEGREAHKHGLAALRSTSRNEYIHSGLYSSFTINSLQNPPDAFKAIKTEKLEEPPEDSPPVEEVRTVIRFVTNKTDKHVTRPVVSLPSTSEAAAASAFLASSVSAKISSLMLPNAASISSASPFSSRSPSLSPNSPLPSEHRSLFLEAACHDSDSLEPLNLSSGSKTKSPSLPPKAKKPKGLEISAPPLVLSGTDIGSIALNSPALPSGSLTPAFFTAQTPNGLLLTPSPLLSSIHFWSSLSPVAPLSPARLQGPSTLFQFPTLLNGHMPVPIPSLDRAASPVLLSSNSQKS
In short: as §1

FEV = target: T7, FEV (Homo sapiens, UniProt Q99581 1-238); settings: protein: recombinant; tags: N-terminal GST; dsDNA, one strand shown
T7 sequence: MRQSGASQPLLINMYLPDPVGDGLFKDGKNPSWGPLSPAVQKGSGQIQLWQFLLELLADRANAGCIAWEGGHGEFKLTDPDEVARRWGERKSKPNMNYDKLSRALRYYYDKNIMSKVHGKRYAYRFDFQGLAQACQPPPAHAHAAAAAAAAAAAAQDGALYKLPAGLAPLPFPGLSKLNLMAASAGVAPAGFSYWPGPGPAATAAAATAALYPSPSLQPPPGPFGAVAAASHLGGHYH
In short: as §1

ETV5 = ETV5 (Homo sapiens, UniProt P41161 1-510); settings: protein: recombinant; tags: N-terminal GST; dsDNA, one strand shown
In short: as §1

HSF1 = HSF1 (Homo sapiens, UniProt Q00613 1-529); settings: protein: recombinant; tags: N-terminal GST; chain copies: 3; dsDNA, one strand shown
In short: as §1

SPIC = target: T8, SPIC (Homo sapiens, UniProt Q8N5J4 1-248); settings: protein: recombinant; tags: N-terminal GST; dsDNA, one strand shown
T8 sequence: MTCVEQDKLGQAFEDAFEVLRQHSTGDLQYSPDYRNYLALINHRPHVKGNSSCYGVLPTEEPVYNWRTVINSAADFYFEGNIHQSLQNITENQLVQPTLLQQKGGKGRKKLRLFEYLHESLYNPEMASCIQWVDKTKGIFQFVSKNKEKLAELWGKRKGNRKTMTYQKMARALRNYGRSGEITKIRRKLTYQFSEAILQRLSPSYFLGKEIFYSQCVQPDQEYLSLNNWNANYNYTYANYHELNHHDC
In short: as §1

ELF4 = ELF4 (Homo sapiens, UniProt Q99607 1-663); settings: protein: recombinant; tags: N-terminal GST; dsDNA, one strand shown
In short: as §1

ELK4 = target: T9, ELK4 (Homo sapiens, UniProt P28324-2 1-405); settings: protein: recombinant; tags: N-terminal GST; dsDNA, one strand shown
T9 sequence: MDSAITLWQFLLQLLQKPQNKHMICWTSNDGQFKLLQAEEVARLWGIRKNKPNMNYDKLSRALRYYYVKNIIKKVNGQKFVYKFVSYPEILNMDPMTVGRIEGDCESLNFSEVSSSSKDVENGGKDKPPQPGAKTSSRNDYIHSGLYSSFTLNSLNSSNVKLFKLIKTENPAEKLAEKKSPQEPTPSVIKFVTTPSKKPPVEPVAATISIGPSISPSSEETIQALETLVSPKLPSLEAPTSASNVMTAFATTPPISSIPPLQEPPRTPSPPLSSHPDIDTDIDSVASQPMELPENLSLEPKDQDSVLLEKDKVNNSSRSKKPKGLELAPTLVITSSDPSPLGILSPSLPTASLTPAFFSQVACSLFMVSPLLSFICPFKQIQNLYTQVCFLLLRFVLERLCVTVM
In short: as §1

ETV2 = target: T10, ETV2 (Homo sapiens, UniProt O00321 1-342); settings: protein: recombinant; tags: N-terminal GST; dsDNA, one strand shown
T10 sequence: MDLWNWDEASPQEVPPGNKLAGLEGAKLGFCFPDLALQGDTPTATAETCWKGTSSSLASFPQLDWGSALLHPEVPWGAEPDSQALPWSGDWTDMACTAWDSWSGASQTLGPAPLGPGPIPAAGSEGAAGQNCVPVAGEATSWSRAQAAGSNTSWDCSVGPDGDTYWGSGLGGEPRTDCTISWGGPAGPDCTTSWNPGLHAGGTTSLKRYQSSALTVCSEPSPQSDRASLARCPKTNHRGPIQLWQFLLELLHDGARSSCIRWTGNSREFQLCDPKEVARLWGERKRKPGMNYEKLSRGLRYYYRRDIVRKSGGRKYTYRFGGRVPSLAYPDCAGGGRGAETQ
In short: as §1

ELF3 = target: T11, ELF3 (Homo sapiens, UniProt P78545 1-371); settings: protein: recombinant; tags: N-terminal GST; dsDNA, one strand shown
T11 sequence: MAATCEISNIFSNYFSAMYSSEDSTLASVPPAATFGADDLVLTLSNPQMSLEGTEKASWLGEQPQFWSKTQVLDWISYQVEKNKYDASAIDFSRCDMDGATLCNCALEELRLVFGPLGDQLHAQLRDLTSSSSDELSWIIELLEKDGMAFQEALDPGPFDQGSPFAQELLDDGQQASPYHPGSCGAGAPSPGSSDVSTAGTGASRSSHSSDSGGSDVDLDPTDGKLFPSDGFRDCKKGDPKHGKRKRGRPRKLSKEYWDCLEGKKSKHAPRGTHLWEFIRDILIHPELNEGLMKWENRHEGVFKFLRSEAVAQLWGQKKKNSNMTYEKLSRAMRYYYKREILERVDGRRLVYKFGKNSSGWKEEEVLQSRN
In short: as §1

CRX = CRX (Homo sapiens, UniProt O43186 1-299); settings: protein: recombinant; tags: N-terminal GST; dsDNA, one strand shown
In short: as §1

ETV1 = ETV1 (Homo sapiens, UniProt P50549 1-477); settings: protein: recombinant; tags: N-terminal GST; dsDNA, one strand shown
In short: as §1

Chain of ELF4 (Q99607 whole entry): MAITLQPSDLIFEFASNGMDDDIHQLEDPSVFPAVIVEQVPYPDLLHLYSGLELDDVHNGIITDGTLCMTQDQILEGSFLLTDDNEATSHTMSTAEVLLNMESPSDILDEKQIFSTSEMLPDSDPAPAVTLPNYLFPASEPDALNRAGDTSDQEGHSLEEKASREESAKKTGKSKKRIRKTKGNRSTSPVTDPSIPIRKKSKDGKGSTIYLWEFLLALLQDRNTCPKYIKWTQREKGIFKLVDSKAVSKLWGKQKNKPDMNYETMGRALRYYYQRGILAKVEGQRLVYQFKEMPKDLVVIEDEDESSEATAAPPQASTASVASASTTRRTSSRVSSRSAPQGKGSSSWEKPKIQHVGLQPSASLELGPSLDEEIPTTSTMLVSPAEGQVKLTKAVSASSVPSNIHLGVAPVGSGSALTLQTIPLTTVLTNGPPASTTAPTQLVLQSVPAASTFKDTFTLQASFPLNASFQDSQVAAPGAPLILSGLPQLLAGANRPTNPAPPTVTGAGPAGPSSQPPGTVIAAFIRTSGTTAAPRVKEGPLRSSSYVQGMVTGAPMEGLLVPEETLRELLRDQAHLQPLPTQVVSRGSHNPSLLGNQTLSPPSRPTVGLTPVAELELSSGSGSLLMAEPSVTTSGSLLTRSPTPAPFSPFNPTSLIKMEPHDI
Chain of ETV1 (P50549 whole entry): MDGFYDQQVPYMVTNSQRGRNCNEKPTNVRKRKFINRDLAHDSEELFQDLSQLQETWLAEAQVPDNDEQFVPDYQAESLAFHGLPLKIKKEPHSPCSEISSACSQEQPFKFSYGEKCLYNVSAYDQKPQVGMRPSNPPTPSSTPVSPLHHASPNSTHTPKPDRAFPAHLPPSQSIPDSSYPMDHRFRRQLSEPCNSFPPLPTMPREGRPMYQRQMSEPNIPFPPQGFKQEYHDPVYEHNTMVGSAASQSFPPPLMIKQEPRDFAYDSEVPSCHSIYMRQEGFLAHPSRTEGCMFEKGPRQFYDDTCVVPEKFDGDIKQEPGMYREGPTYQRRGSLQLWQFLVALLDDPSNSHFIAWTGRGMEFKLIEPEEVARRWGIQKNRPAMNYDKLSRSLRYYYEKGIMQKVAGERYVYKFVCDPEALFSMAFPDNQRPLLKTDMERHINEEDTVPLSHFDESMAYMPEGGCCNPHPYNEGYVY
Chain of HSF1 (Q00613 whole entry): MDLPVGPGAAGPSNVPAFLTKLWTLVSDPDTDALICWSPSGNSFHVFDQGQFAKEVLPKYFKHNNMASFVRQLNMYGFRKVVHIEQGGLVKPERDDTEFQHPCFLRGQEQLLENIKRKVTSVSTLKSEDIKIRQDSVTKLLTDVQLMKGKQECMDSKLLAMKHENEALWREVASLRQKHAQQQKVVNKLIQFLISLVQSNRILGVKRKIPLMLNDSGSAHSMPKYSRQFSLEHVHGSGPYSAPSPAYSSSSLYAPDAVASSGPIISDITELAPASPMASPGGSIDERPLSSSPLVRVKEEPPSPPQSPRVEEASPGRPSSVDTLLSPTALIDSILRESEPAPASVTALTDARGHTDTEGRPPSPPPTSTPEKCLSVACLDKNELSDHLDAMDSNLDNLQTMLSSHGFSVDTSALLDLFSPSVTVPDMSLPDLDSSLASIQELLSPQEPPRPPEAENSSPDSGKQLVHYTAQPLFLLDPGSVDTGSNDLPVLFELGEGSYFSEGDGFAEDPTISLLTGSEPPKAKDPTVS
Chain of ELF1 (P32519 whole entry): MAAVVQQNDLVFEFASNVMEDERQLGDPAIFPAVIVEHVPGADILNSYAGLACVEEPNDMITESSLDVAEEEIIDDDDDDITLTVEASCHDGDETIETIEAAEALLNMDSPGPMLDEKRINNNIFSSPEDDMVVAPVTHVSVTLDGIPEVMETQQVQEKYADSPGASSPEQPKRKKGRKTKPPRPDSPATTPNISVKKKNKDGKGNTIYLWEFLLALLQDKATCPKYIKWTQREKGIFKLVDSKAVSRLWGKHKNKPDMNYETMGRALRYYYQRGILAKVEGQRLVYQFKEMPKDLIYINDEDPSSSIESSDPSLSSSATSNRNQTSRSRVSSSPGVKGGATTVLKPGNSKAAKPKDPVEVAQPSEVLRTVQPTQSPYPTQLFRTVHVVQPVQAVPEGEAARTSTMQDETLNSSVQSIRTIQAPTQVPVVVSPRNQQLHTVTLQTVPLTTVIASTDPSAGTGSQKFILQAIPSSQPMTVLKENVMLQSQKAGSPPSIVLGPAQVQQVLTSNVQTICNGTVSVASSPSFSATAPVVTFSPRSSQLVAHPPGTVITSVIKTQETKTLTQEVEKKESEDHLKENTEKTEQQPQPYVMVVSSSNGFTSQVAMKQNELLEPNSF
Chain of ETV5 (P41161 whole entry): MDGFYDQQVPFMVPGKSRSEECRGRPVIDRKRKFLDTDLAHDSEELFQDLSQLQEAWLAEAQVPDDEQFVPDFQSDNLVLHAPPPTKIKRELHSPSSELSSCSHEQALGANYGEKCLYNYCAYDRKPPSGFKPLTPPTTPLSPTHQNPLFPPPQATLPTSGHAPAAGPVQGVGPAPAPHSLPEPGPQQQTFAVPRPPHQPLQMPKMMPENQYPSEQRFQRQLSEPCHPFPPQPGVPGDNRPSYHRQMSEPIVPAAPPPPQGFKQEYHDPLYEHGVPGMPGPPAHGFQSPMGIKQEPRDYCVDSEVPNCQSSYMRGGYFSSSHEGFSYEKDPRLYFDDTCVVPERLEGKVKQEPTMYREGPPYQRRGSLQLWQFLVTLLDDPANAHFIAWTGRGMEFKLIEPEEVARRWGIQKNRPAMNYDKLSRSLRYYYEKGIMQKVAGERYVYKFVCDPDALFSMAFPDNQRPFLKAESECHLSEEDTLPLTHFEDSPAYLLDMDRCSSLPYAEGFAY
Chain of CRX (O43186 whole entry): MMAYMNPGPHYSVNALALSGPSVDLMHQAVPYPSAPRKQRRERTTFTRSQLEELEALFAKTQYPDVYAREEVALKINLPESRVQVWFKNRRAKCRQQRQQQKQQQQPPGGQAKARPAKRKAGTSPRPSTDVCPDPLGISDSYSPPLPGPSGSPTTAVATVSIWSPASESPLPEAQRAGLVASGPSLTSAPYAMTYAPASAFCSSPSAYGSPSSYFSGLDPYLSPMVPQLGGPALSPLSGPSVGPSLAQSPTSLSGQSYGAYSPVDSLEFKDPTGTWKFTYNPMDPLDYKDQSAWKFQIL
Chain of SPIB (Q01892 whole entry): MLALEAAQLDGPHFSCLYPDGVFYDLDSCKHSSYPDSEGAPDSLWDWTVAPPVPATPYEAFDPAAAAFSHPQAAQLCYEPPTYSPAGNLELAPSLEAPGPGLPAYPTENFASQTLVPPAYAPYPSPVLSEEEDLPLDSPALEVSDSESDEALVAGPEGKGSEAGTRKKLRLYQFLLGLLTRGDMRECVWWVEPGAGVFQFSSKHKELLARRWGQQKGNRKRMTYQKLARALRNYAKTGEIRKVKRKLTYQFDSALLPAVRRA

ATATCT
binding signal (FLI1): 1.25 fold enrichment (6-mer frequency, TF over GST control) | binding signal (ELK1): 1.19 fold enrichment (6-mer frequency, TF over GST control) | binding signal (GABPA): 1.26 fold enrichment (6-mer frequency, TF over GST control) | binding signal (ERG): 1.21 fold enrichment (6-mer frequency, TF over GST control) | binding signal (ELF1): 1.21 fold enrichment (6-mer frequency, TF over GST control) | binding signal (EHF): 1.17 fold enrichment (6-mer frequency, TF over GST control) | binding signal (SPI1): 1.16 fold enrichment (6-mer frequency, TF over GST control) | binding signal (SPIB): 1.21 fold enrichment (6-mer frequency, TF over GST control) | binding signal (ELK3): 1.15 fold enrichment (6-mer frequency, TF over GST control) | binding signal (FEV): 1.15 fold enrichment (6-mer frequency, TF over GST control) | binding signal (ETV5): 1.1 fold enrichment (6-mer frequency, TF over GST control) | binding signal (HSF1): 1.26 fold enrichment (6-mer frequency, TF over GST control) | binding signal (SPIC): 1.1 fold enrichment (6-mer frequency, TF over GST control) | binding signal (ELF4): 1.17 fold enrichment (6-mer frequency, TF over GST control) | binding signal (ELK4): 1.2 fold enrichment (6-mer frequency, TF over GST control) | binding signal (ETV2): 1.3 fold enrichment (6-mer frequency, TF over GST control) | binding signal (ELF3): 1.21 fold enrichment (6-mer frequency, TF over GST control) | binding signal (CRX): 1.39 fold enrichment (6-mer frequency, TF over GST control) | binding signal (ETV1): 1.16 fold enrichment (6-mer frequency, TF over GST control)
